Experimental findings from PubChem BioAssay (NCATS) are described below.

Activity calls are given as the source filed them. Calls come from the whole dose curve; as a rule, active = well fitted curve in the direction sought with a large enough effect; inconclusive = small, poorly fitted or top-dose-only effect, or another doubt; inactive = no such curve, though single readings can be large or run the other way.

The assay can be described thus: Cellular Toxicity (caspase-3) MRC-5 (AID 659). The settings on record: MRC-5 cells, luminescence, normalized: DMSO 0%, 10 µM staurosporine 100%; series mostly up to 91.7 µM. The source says:
NIH Chemical Genomics Center [NCGC]
NIH Molecular Libraries Screening Centers Network [MLSCN]
National Institutes of Environmental Health Sciences [NIEHS]
National Toxicology Program [NTP]
We have developed a 1536-well cell-based assay for quantitative high throughput screening (qHTS) against a number of cell lines to determine in vitro caspase 3/7 activity of small molecules. This particular assay uses the MRC-5 cell line which is derived from human normal lung fibroblasts.
NCGC Assay Protocol Summary:
The Caspase-Glo 3/7 assay (Promega) is a homogeneous method to measure caspase-3 and caspase-7 activities in cultured cells. The quantitation of caspase 3/7 activity is based on the cleavage of a peptide-aminoluciferin substrate. After caspase cleaves the substrate the free aminoluciferin is liberated and serves as the substrate of luciferase, which generates the light. The luminescent signal is proportional to amount of caspase 3/7 activity present.
Using the Caspase-Glo 3/7 assay, the amount of caspase 3/7 activity was measured in the MRC-5 line with complete culture medium following compound treatment for 16 hours. The assay was performed in opaque white 1536-well plates. In the screen, tamoxifen and staurosporine were used as positive controls. Library compounds were measured for their ability to cause the activation of caspase 3/7 in the cell line, as reflected by an increase in luminescence signal, in a concentration-dependent manner. Data were normalized to the controls for basal activity (DMSO only) and 100% stimulation (10 uM staurosporine). AC50 values were determined from concentration-response data modeled with the standard Hill equation.
qHTS protocol for caspase 3/7 assay in MRC-5 cells
[Step] [Parameter] [Value] [Description]
1. Reagent; 5 uL; 1500 MRC-5 cells/well
2. Time; 5 hr; 37 °C incubation
4. Controls; 23 nL; Tamoxifen 0.23 uM to 100 uM & staurosporine 1.4 pM to 100 uM
5. Time; 16 hr; 37 °C incubation
6. Reagent; 5 uL; Caspase-Glo 3/7 reagent
7. Time; 1 hr; Room Temperature
8. Detection; Luminescence; Viewlux plate reader
Keywords: caspase 3/7, apoptosis, MRC-5 cell line, luminescence, NTPHTS, NTPHTS_NCGC, NIEHS, EPA, DSSTox, MLSMR, MLSCN, NIH Roadmap, qHTS, NCGC
Consider `NCCS(=O)(=O)O`, for which the outcome was inactive.

In the case of `N[C@@H](Cc1c[nH]c2ccc(O)cc12)C(=O)O`, the compound was called inactive. In the case of `COc1ccc2[nH]cc(CCNC(C)=O)c2c1` it was “inactive”; in that of `CC(C)NCC(O)c1ccc(O)c(O)c1` (stereo unspecified), “inactive”.

For the compound `CCC1(c2ccccc2)C(=O)NCNC1=O`, the outcome was inactive. As for `O=c1c(-c2ccc(O)cc2)coc2cc(O)cc(O)c12`, the entry is “inactive”; as for `COc1cc2c(c(OC)c1OC)-c1ccc(OC)c(=O)cc1[C@@H](NC(C)=O)CC2`, “inactive”; as for `Nc1c2c(nc3ccccc13)CCCC2`, “inactive”. Consider `NS(=O)(=O)c1cc2c(cc1Cl)NCNS2(=O)=O`, for which the compound was classed as inactive. For the compound `CC(C)C(=O)Nc1ccc([N+](=O)[O-])c(C(F)(F)F)c1`, the compound was called inactive. For `O=c1[nH]cc(F)c(=O)[nH]1`, the result was inactive. Turning to `CC(COc1ccccc1)N(CCCl)Cc1ccccc1` (stereo unspecified), the compound was classed as inactive. In the case of `COc1ccc2c(c1)c(CC(=O)O)c(C)n2C(=O)c1ccc(Cl)cc1` it was “inactive”; in that of `Cn1c(=O)c2[nH]cnc2n(C)c1=O`, “inactive”; in that of `Clc1ccc(C(c2ccccc2Cl)C(Cl)Cl)cc1` (stereo unspecified), “inactive”. As for `Cc1cn([C@H]2C=C[C@@H](CO)O2)c(=O)[nH]c1=O`, the entry is “inactive”; as for `Nc1ccn([C@H]2CC[C@@H](CO)O2)c(=O)n1`, “inactive”.

For `Cc1cn([C@H]2C[C@H](N=[N+]=[N-])[C@@H](CO)O2)c(=O)[nH]c1=O`, the call was inactive.

For `COc1ccc(CCN(C)CCCC(C#N)(c2ccc(OC)c(OC)c2)C(C)C)cc1OC` (stereo unspecified), the call was inactive. In the case of `Cn1c(=O)c2c(ncn2C)n(C)c1=O`, the compound was called inactive.

Consider `Cc1ccc(-c2cc(C(F)(F)F)nn2-c2ccc(S(N)(=O)=O)cc2)cc1`, for which the compound was classed as inactive.
